Data published in PubChem BioAssay AID1159580 (chemical genetic matrix, 2015).
Where “and” joins values, the source holds several entries; their conditions need not be identical. Equal entries are not always repeated. The campaign covered roughly 5,500 compounds. About 2,000 (36%) were called active. Inconclusive results (about 18%) are left out. Rule as the data show it: active = normalized growth mostly below about 0.91 (no sharp cut-off); inconclusive = no clear call, values can overlap the other calls; inactive = mostly above about 0.92. The list shows a part of the results.

Assay: chemical genetic growth profiling, strain panel (AID 1159580);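 also: tested at 20 µM; growth read once vehicle control cultures reached saturation at 30 °C; 1 = growth at the plate median or of vehicle wells; lower values mean less growth of the strain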
Settings: S. cerevisiae deletion strains, growth OD

Measured: normalized growth

Cc1cc(OC(=O)c2c(C)cc(O)cc2O)cc(O)c1C(=O)O
inactive: locus YAL021C, strain ccr4, active compounds read low 1.02 | locus YAL026C, strain drs2, active compounds read low 0.991 | locus YAL030W, strain snc1, active compounds read low 0.995 | locus YBL061C, strain skt5, active compounds read low 0.973 | locus YBR009C, strain hhf1, active compounds read low 0.991 | locus YBR021W, strain FUR4, active compounds read low 1.01 | locus YBR023C, strain chs3, active compounds read low 0.978 | locus YBR171W, strain sec66, active compounds read low 0.988 | locus YBR229C, strain ROT2, active compounds read low 1.01 | locus YBR231C, strain swc5, active compounds read low 0.992 | locus YBR279W, strain paf1, active compounds read low 0.997 | locus YCL011C, strain gbp2, active compounds read low 0.991 | locus YCL016C, strain dcc1, active compounds read low 0.992 | locus YCL029C, strain bik1, active compounds read low 1 | locus YCL061C, strain MRC1, active compounds read low 0.989 | locus YCL069W, strain vba3, active compounds read low 0.998 | locus YCR088W, strain abp1, active compounds read low 0.997 | locus YDL005C, strain med2, active compounds read low 0.983 | locus YDL035C, strain GPR1, active compounds read low 1 | locus YDL040C, strain nat1, active compounds read low 0.98 | locus YDL074C, strain BRE1, active compounds read low 0.999 | locus YDL101C, strain DUN1, active compounds read low 1.01 | locus YDL134C, strain PPH21, active compounds read low 0.99 | locus YDL185W, strain tfp1, active compounds read low 1 | locus YDL192W, strain arf1, active compounds read low 0.979 | locus YDR001C, strain nth1, active compounds read low 1 | locus YDR069C, strain doa4, active compounds read low 0.966 | locus YDR101C, strain arx1, active compounds read low 0.977 | locus YDR137W, strain rgp1, active compounds read low 0.985 | locus YDR159W, strain sac3, active compounds read low 0.987 | locus YDR162C, strain NBP2, active compounds read low 1.01 | locus YDR195W, strain ref2 0.962 | locus YDR297W, strain sur2, active compounds read low 0.99 | locus YDR318W, strain mcm21, active compounds read low 0.981 | locus YDR334W, strain swr1, active compounds read low 0.987 | locus YDR335W, strain msn5, active compounds read low 1.01 | locus YDR388W, active compounds read low 1.02 | locus YDR392W, strain spt3, active compounds read low 0.991 | locus YDR502C, strain sam2, active compounds read low 0.979 | locus YEL003W, strain gim4, active compounds read low 0.972 | locus YEL037C, strain rad23, active compounds read low 1 | locus YEL061C, strain CIN8 (second series), active compounds read low 0.993 | locus YEL061C, strain CIN8, active compounds read low 1.01 | locus YER015W, strain faa2, active compounds read low 0.986 | locus YER016W, strain bim1, active compounds read low 0.993 | locus YER110C, active compounds read low 1.01 | locus YER111C, strain swi4, active compounds read low 0.974 | locus YER155C, strain BEM2 (second series), active compounds read low 0.966 | locus YER155C, strain BEM2, active compounds read low 1.02 | locus YER167W, strain BCK2, active compounds read low 1.01 | locus YFR010W, strain ubp6, active compounds read low 0.968 | locus YGL078C, strain dbp3, active compounds read low 0.967 | locus YGL086W, strain mad1, active compounds read low 0.972 | locus YGL167C, strain pmr1, active compounds read low 0.972 | locus YGL173C, strain kem1, active compounds read low 0.981 | locus YGL227W, strain vid30, active compounds read low 0.996 | locus YGL240W, strain doc1, active compounds read low 0.957 | locus YGL248W, strain PDE1, active compounds read low 1 | locus YGL253W, strain hxk2, active compounds read low 0.99 | locus YGR135W, strain pre9, active compounds read low 0.973 | locus YGR252W, strain gcn5, active compounds read low 0.935 | locus YHR013C, strain ard1, active compounds read low 0.966 | locus YHR027C, strain rpn1, active compounds read low 1.01 | locus YHR030C, strain SLT2, active compounds read low 0.976 | locus YHR079C, strain IRE1 (second series), active compounds read low 1 | locus YHR079C, strain IRE1, active compounds read low 0.968 | locus YHR094C, strain hxt1, active compounds read low 1.02 | locus YHR129C, strain ARP1, active compounds read low 0.997 | locus YHR142W, strain chs7, active compounds read low 1 | locus YHR200W, strain rpn10, active compounds read low 0.985 | locus YIL066C, strain RNR3, active compounds read low 1.01 | locus YIL073C, strain SPO22, active compounds read low 1.01 | locus YIL125W, strain kgd1, active compounds read low 0.995 | locus YIR030C, strain dcg1, active compounds read low 1 | locus YJL092W, strain hpr5, active compounds read low 0.989 | locus YJL095W, strain BCK1 (second series), active compounds read low 0.986 | locus YJL095W, strain BCK1, active compounds read low 0.991 and 0.996 | locus YJL115W, strain asf1, active compounds read low 0.987 | locus YJL129C, strain trk1, active compounds read low 0.983 | locus YJL134W, strain LCB3, active compounds read low 1.02 | locus YJL154C, strain vps35, active compounds read low 0.993 | locus YJL164C, strain tpk1, active compounds read low 1.02 | locus YJL166W, strain qcr8, active compounds read low 0.987 | locus YJL168C, strain set2, active compounds read low 1 | locus YJL187C, strain SWE1 (second series), active compounds read low 0.993 | locus YJL187C, strain SWE1, active compounds read low 1 | locus YJR043C, strain POL32, active compounds read low 1 | locus YJR066W, strain TOR1, active compounds read low 0.894 | locus YJR075W, strain HOC1, active compounds read low 1.01 | locus YKL009W, strain mrt4, active compounds read low 0.991 | locus YKL068W, active compounds read low 1.02 | locus YKL085W, strain MDH1 (second series), active compounds read low 1 | locus YKL085W, strain MDH1, active compounds read low 1 | locus YKL160W, strain elf1, active compounds read low 1.02 | locus YKL190W, strain CNB1, active compounds read low 1.01 | locus YKR001C, strain vps1, active compounds read low 0.98 | locus YKR026C, strain gcn3, active compounds read low 0.983 | locus YKR091W, strain srl3, active compounds read low 0.992 | locus YLL001W, strain dnm1, active compounds read low 1.01 | locus YLL026W, active compounds read low 0.991 | locus YLL041C, strain sdh2, active compounds read low 0.972 | locus YLR027C, strain aat2, active compounds read low 0.99 | locus YLR039C, strain RIC1, active compounds read low 0.914 | locus YLR058C, strain SHM2, active compounds read low 0.992 | locus YLR102C, strain apc9, active compounds read low 1.01 | locus YLR113W, strain HOG1, active compounds read low 1.01 | locus YLR221C, strain rsa3, active compounds read low 0.979 | locus YLR258W, strain gsy2, active compounds read low 0.992 | locus YLR262C, strain YPT6 (second series), active compounds read low 1.01 | locus YLR262C, strain YPT6, active compounds read low 0.989 | locus YLR268W, strain sec22, active compounds read low 0.983 | locus YLR320W, strain mms22, active compounds read low 0.975 | locus YLR330W, strain CHS5, active compounds read low 1.01 | locus YLR342W, strain FKS1 (second series), active compounds read low 1.01 | locus YLR342W, strain FKS1, active compounds read low 0.991 | locus YLR357W, strain rsc2, active compounds read low 0.984 | locus YLR370C, strain arc18, active compounds read low 0.978 | locus YLR371W, strain rom2, active compounds read low 1 | locus YLR384C, strain iki3, active compounds read low 0.963 | locus YLR418C, strain cdc73, active compounds read low 0.951 | locus YML016C, strain PPZ1, active compounds read low 1.01 | locus YML032C, strain rad52, active compounds read low 0.979 | locus YML120C, strain ndi1, active compounds read low 0.994 | locus YML124C, strain tub3, active compounds read low 1 | locus YMR058W, strain fet3, active compounds read low 0.99 | locus YMR078C, strain ctf18, active compounds read low 1 | locus YMR125W, strain sto1, active compounds read low 0.992 | locus YMR129W, active compounds read low 0.996 | locus YMR205C, strain PFK2, active compounds read low 1.03 | locus YMR223W, strain ubp8, active compounds read low 0.975 | locus YMR231W, strain pep5, active compounds read low 0.955 | locus YMR307W, strain GAS1, active compounds read low 0.988 | locus YNL067W, strain RPL9B, active compounds read low 1 | locus YNL071W, strain lat1, active compounds read low 1.02 | locus YNL153C, strain GIM3, active compounds read low 0.985 | locus YNL183C, strain NPR1, active compounds read low 0.933 | locus YNL209W, strain ssb2, active compounds read low 0.996 | locus YNL233W, strain BNI4, active compounds read low 0.989 | locus YNL248C, strain rpa49, active compounds read low 0.992 | locus YNL250W, strain rad50, active compounds read low 1.03 | locus YNL271C, strain bni1, active compounds read low 1.01 | locus YNL298W, strain CLA4, active compounds read low 0.986 | locus YNL307C, strain MCK1, active compounds read low 1 | locus YNL322C, strain KRE1 (second series), active compounds read low 0.974 | locus YNL322C, strain KRE1, active compounds read low 0.986 | locus YNR049C, strain mso1, active compounds read low 0.975 | locus YNR052C, strain pop2, active compounds read low 0.978 | locus YOL006C, strain TOP1, active compounds read low 1.08 | locus YOL012C, strain htz1 1.01 | locus YOL147C, strain pex11, active compounds read low 1.01 | locus YOR001W, strain rrp6, active compounds read low 0.96 | locus YOR061W, strain CKA2, active compounds read low 1.01 | locus YOR069W, strain VPS5, active compounds read low 1.01 | locus YOR070C, strain gyp1, active compounds read low 1 | locus YOR080W, strain dia2, active compounds read low 0.975 | locus YOR083W, strain WHI5, active compounds read low 1.03 | locus YOR106W, strain vam3, active compounds read low 1.03 | locus YOR136W, strain idh2, active compounds read low 1.01 | locus YOR144C, strain elg1, active compounds read low 1.01 | locus YOR184W, strain ser1, active compounds read low 0.973 | locus YOR231W, strain MKK1, active compounds read low 0.974 | locus YOR265W, strain rbl2, active compounds read low 0.991 | locus YOR270C, strain vph1, active compounds read low 0.99 | locus YOR290C, strain snf2, active compounds read low 0.969 | locus YOR316C, strain cot1, active compounds read low 1.01 | locus YPL051W, strain arl3, active compounds read low 0.993 | locus YPL078C, strain atp4, active compounds read low 1.03 | locus YPL106C, strain sse1, active compounds read low 0.99 | locus YPL240C, strain hsp82, active compounds read low 0.974 | locus YPL241C, strain CIN2, active compounds read low 1.02 | locus YPL256C, strain CLN2, active compounds read low 1.01 | locus YPR119W, strain clb2, active compounds read low 1.01 | locus YPR141C, strain kar3, active compounds read low 1.02 | locus YPR163C, strain tif3, active compounds read low 0.983 | locus YPR167C, strain met16, active compounds read low 0.976 | strain wtn01, active compounds read low 0.978
